Source: PubChem BioAssay (NCATS)
Inconclusive results are not listed. Entries that show only a call come without a potency. Values without a mark were called inactive. The source made the active and inactive calls. Calls come from the whole dose curve; as a rule, active = well fitted inhibition curve with a large enough effect; inconclusive = small, poorly fitted or top-dose-only effect; inactive = no such curve, though single readings can be large or run the other way. Where a SMILES comes first, the peptide text is derived from it. [ ]: non-standard residue; d: D form.

What was measured:
[1] = tested on: Zika virus NS2B-NS3 protease (unlinked complex); test: Primary screen GU Rhodamine qHTS for Zika virus inhibitors: Unlinked NS2B-NS3 protease assay (AID 1347159); settings: Recombinant ZIKV NS2B-NS3 protease, Rhodamine110 substrate fluorescence; series mostly up to 107 µM; note: nearly all actives have a fitted effect of over 60% in size
In short: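 Percent inhibition derives from the 15-min fluorescence change (ex 480, em 540 nm), normalized to no-enzyme and no-inhibitor wells. Reactions contained 25 nM NS2B-NS3 complex and 1.5 microM substrate in 10 mM Tris-HCl pH 8.0.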

[2] = tested on: Zika virus NS2B-NS3 protease (linked construct); test: Primary screen NINDS Rhodamine qHTS for Zika virus inhibitors (AID 1347160); settings: purified NS2B-NS3 protease, Rhodamine110 substrate fluorescence; series mostly up to 57.1 µM; note: nearly all actives have a fitted effect of over 55% in size
In short: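 In 10 mM Tris-HCl pH 8.0 containing 0.01% Tween 20, linked NS2B-NS3 protease (25 nM final) is exposed to test compounds for 15 min. Cleavage of 1.5 microM Rhodamine110 substrate is tracked by fluorescence over 15 min.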
Potency is the fitted concentration of half-maximal effect.

CC(C#N)C(C)O[C@@H]1O[C@H](CO)[C@@H](O)[C@H](O)[C@H]1O (some centres undefined)
Potency [1]: inactive | Potency [2]: inactive

C#Cc1cnc2[nH]c(=O)n(C(CC)CC)c2n1
Potency [1]: inactive | Potency [2]: inactive

COc1cc(/C=C/C(=O)OC[C@H]2O[C@H](O[C@]3(CO)O[C@H](CO)[C@@H](O)[C@@H]3O)[C@H](O)[C@@H](O)[C@@H]2O)cc(OC)c1O
Potency [1]: inactive | Potency [2]: inactive

O=C(O)C[C@H](O)C[C@H](O)/C=C/c1c(C2CC2)nc2ccccc2c1-c1ccc(F)cc1
Potency [1]: inactive | Potency [2]: inactive

COc1cc(C(=O)OC[C@H]2O[C@H](O[C@@]3(CO)O[C@@H](CO)[C@H](O)[C@H]3O)[C@H](O)[C@@H](O)[C@@H]2O)ccc1O
Potency [1]: inactive | Potency [2]: inactive

C=CC1(C)CC(OC(=O)C(=C)C(O)COC(C)=O)C(C(=C)C(=O)OC)C(O)C1C(=C)CO (centres undefined)
Potency [1]: inactive | Potency [2]: inactive

C/C=C(\C)C(=O)OC[C@H]1O[C@H](O[C@H]2O[C@H](CO)[C@@H](OC(=O)/C(C)=C/C)[C@H](O)[C@H]2O[C@@H]2O[C@H](CO)[C@@H](O)[C@H](O)[C@H]2O)[C@H](O[C@@H]2O[C@H](CO)[C@@H](O)[C@H](O)[C@H]2O)[C@@H](O)[C@@H]1O
Potency [1]: inactive | Potency [2]: inactive

O=C(O)C[C@@H](NC(=O)c1cc(-c2ccc(-c3ccncc3)cc2)cs1)c1ccccc1
Potency [1]: 15.8 µM (active) | Potency [2]: 20 µM (active)

CC(=O)O[C@@]1(C)C[C@@H](O)[C@]2(O)C=CO[C@@H](O[C@@H]3O[C@H](CO)[C@@H](O)[C@H](O)[C@H]3O)[C@@H]21
Potency [1]: inactive | Potency [2]: inactive

CC1(C)CC2C3=CCC4C5(C)CCC(OC6OC(C(=O)O)C(O)C(O)C6OC6OC(CO)C(O)C(O)C6OC6OC(CO)C(O)C(O)C6O)C(C)(CO)C5CCC4(C)C3(C)CCC2(C)C(OC2OCC(O)C(OC3OC(CO)C(O)C(O)C3O)C2O)C1O (centres undefined)
activity change, negative = inhibition [1]: 8.97% [at 19.1 µM] | activity change, negative = inhibition [2]: -17% [at 10.7 µM]

CC1=CC2(O)/C=C/C(C)(O)CC(O)/C=C/C(=O)OC23C(=O)NC(CC(C)C)C3C1C (centres undefined)
Potency [1]: inactive | Potency [2]: inactive

CCOC(=O)[C@H](CCc1ccccc1)CC1(C(=O)N[C@H]2CCc3ccccc3N(CC(=O)O)C2=O)CCCC1
Potency [1]: inactive | Potency [2]: inactive

CCC(CC)n1ccc2c(C(=O)NCc3c(C)cc(C)[nH]c3=O)cc(C#N)cc21
Potency [1]: inactive | Potency [2]: inactive

Nc1ccn([C@@H]2C(F)=C(CO)[C@@H](O)[C@H]2O)c(=O)n1
Potency [1]: inactive | Potency [2]: inactive

C[C@@H]1O[C@@H](O[C@H]2[C@H](O[C@H]3CC[C@@]4(C)C(CC[C@]5(C)C4CC=C4[C@@H]6CC(C)(C)CC[C@]6(C(=O)O)CC[C@]45C)[C@]3(C)CO)OC[C@H](O)[C@@H]2O)[C@H](O)[C@H](O[C@@H]2OC[C@@H](O)[C@H](O)[C@H]2O)[C@H]1O (some centres undefined)
Potency [1]: inactive | Potency [2]: inactive

C/C=C1/[C@H](O[C@@H]2O[C@H](CO)[C@@H](O)[C@H](O)[C@H]2O)OC=C(C(=O)OC)[C@H]1CC(=O)O[C@@H]1O[C@H](CO)[C@@H](O)[C@H](O)[C@H]1O
Potency [1]: inactive | Potency [2]: inactive

COC1CC(=O)CCC(C)OC(=O)CC1O (centres undefined)
Potency [1]: inactive | Potency [2]: inactive

C=C1C2=CC(O)C(C)C1(C)CC/C(C)=C/CCC1(C)OC1C2=O (centres undefined)
Potency [1]: inactive | Potency [2]: inactive

CCOC(=O)c1ccc(N(C)c2csc(-c3ccccc3)n2)cc1
Potency [1]: inactive | Potency [2]: inactive

C=CCc1ccc(O[C@@H]2O[C@H](CO[C@@H]3O[C@H](CO)[C@@H](O)[C@H](O)[C@H]3O)[C@@H](O)[C@H](O)[C@H]2O)c(O)c1
Potency [1]: inactive | Potency [2]: inactive

Nc1c(Br)cc(Br)cc1CNC1CCC(O)CC1 (centres undefined)
Potency [1]: inactive | Potency [2]: inactive

Cn1c(=O)c2nc(/C=C/c3cccc(Cl)c3)n(C)c2n(C)c1=O
Potency [1]: inactive | Potency [2]: inactive

CC(=O)N[C@H](Cc1ccc(O)cc1)C(=O)N[C@H](CCCN=C(N)N)C(=O)N[C@H](Cc1ccccc1)C(N)=O (Ac-[dY]-[dR]-[dF]-NH2)
Potency [1]: inactive | Potency [2]: inactive

C[C@H](NCc1ccc(OCc2ccccc2F)cc1)C(N)=O
Potency [1]: inactive | Potency [2]: inactive

COC1C2=C(COC2=O)C2(C)CCCC(C)(CO)C2C1OC(=O)c1ccccc1 (centres undefined)
Potency [1]: inactive | Potency [2]: inactive

COc1cc(C2Oc3c(O)cc(CCCO)cc3C2CO)ccc1O[C@H]1O[C@H](C)[C@@H](O)[C@H](O)[C@@H]1O (some centres undefined)
Potency [1]: inactive | Potency [2]: inactive

CC(C)C(=O)O[C@@H]1[C@@H](O)[C@@H](O[C@H]2O[C@H](CO)[C@@H](O)[C@H](O)[C@H]2O)O[C@H](CO)[C@H]1O
Potency [1]: inactive | Potency [2]: inactive
